aSyn rescue – inhibitors of alpha-synuclein toxicity in yeast; Yeast expressing alpha-synuclein, growth rescue, BacTiter-Glo, 24 h; Potency, µM (titrated, usually from 46.1 µM), without a hit: top-dose growth rescue (activation), actives largely listed as activators; 370,000 tested, 0.14% active; AID 652106; further: % of control where 0% means no effect; nearly all actives have a fitted effect of over 65% in size
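Rescue of yeast growth: cells expressing toxic alpha-synuclein, induced in galactose at OD600 0.02, incubated with compound 24 h at 30 C. ATP luminescence quantified growth; inhibitors of toxicity appear as activators.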
PTAP TSG101 blk – blocks PTAP/TSG101 interaction to inhibit HIV-1 budding | Q99816 | Fluorescence polarization, FITC-PTAP peptide / Tsg101 binding | Potency, µM (highest dose often 115 µM), without a hit: top-dose activity change, negative = inhibition, most hits filed as inhibitors | 340,000 tested, under 10 active; active means well fitted inhibition curve with a large enough effect in the main read-out, with a control signal flat, not every such curve was filed as active; inconclusive means small, poorly fitted or top-dose-only effect, or effect the other way, or a change in a side signal; inactive means no such curve, though single readings can be large or run the other way; further: % of control where 0% means no effect
Target sequence (Q99816 whole entry, looked up): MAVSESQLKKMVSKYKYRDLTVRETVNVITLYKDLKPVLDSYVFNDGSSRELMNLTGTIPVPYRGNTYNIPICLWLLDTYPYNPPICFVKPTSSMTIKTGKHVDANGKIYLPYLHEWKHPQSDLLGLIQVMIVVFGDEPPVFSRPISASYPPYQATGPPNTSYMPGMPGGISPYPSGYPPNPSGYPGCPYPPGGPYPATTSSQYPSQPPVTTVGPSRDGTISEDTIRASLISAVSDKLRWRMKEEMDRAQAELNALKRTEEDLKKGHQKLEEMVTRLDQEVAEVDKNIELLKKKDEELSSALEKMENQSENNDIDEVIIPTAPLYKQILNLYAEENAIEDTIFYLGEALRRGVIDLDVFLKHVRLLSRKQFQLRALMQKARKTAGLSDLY
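Steps: Tsg101 binding domain dispensed (10 uM final), compounds pinned in DMSO, FITC-labeled PTAP-motif peptide added (50 nM final); after 20 min binding at room temperature, polarization measured.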
Abeta rescue – compounds reversing amyloid beta toxicity in yeast | yeast expressing A-beta42, growth rescue, OD600, 48 h; response scale: 0% DMSO, 100% iron-clioquinol control | Potency, µM (titrated, usually from 46.1 µM), most hits filed as activators | 410,000 tested, 0.063% active; further: nearly all actives have a fitted effect of over 55% in size
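Growth rescue measured by 600 nm absorbance after 48 h yeast culture at 30 C with compound. Values normalized between DMSO and an equimolar ferric chloride plus clioquinol control.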
TDP43 rescue – TDP-43 toxicity inhibition in yeast; Potency, µM (titrated, usually from 46.1 µM), for inactives: top-dose growth rescue (activation), most hits filed as activators; 410,000 tested, 1.8% active; TDP-43 expressing yeast growth rescue, BacTiter-Glo, 24 h; further: % of control where 0% means no effect; nearly all actives have a fitted effect of over 50% in size
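Cell-based yeast growth screen: TDP-43 expression induced in galactose, inoculum OD600=0.02 after raffinose pregrowth to mid-log. Read-out BacTiter-Glo luminescence at 24 hr, 30 deg C; inhibition of toxicity seen as signal increase.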
FUS yeast rescue – rescues growth of FUS-expressing yeast. 390,000 tested, 0.24% active. AID 1347120. S. cerevisiae FUS-expressing, growth rescue, OD600, 24 h. Potency, µM (series often up to 76.6 µM), most hits filed as activators;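 further: plate controls were DMSO vehicle for no effect and reference control for full effect; nearly all actives have a fitted effect of over 55% in size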
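Read-out: OD at 600 nm after 24hr at 30C, reporting rescue of FUS-induced yeast toxicity. Cells at OD 0.005 in galactose (2%) minimal medium; compounds tested in a dilution series; CP55940 titration from 92uM final as control.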
* = called active by the depositor; i = inactive; ? = inconclusive; · = no result given; [ ] = remark or other dose. Hits are enriched below; roughly 2.1% of the tested compounds scored in any of these assays. Unless noted, the call rests on the fitted dose curve; in most records, active means well fitted curve in the direction sought with a large enough effect; inconclusive means small, poorly fitted or top-dose-only effect, or another doubt; inactive means no such curve, though single readings can be large; an effect the other way counts as inactive or inconclusive. Potency means the concentration at half of the fitted maximal effect.

SMILES	aSyn rescue	PTAP TSG101 blk	Abeta rescue	TDP43 rescue	FUS yeast rescue
CCOc1cc2[nH]c(=O)n(CCC(=O)N3CCN(c4cccc(Cl)c4)CC3)c(=O)c2cc1OCC	·	·	i	11%[9.22 µM]	i
CC(=O)/C(=C\N(C)C)Sc1ccc(C)cc1	24%	-3%	i	29%	i
Cc1ccc(C)c(S(=O)(=O)N2C(=S)NC(=O)C2CC(C)C)c1 (centres undefined)	?	-10%	i	25µM*	i
CCCC1OC2C[C@@H]3[C@H]4CCC5=CC(=O)C=C[C@]5(C)[C@H]4C(O)C[C@]3(C)[C@]2(C(=O)CO)O1 (some centres undefined)	0%	·	·	·	·
NC(=S)Cc1nc(-c2ccc(Cl)cc2)cs1	-27%	-4%	6.3µM*	?	i
CCn1c(/C(C#N)=C/c2ccccc2Cl)nc2ccccc21	·	·	i	18µM*	i
N#Cc1cc(-c2ccccc2)nnc1Sc1ccc(Cl)cc1	1%	-3%	i	?	i
Cc1ccc(CNc2cc(C)nc3nc(-c4ccc(C)cc4)nn23)cc1	-1%	·	i	24%	i
O=S(=O)(NCc1ccccc1)c1ccc(-c2cnc(C3CC3)o2)cc1	4%	-8%	i	5%	i
O=C1C=C(c2ccccc2)C[C@@H](c2ccc(Cl)cc2)C1	8%	-6%	i	20µM*	i
O=[N+]([O-])c1nn(-c2ccc3c(c2)OCCO3)n(O)c1=NC1CCCC1	0%	0%	i	5µM*	i
Cc1ccc2c(CNCc3ccc(C)o3)c(C(=O)O)n(Cc3ccccc3C)c2c1	·	·	i	0%	i
O=C(C1CCCN1S(=O)(=O)c1cccc([N+](=O)[O-])c1)N1CCN(c2ccccc2)CC1 (centres undefined)	·	·	·	·	i
O=C(CN1C(=O)CC(c2ccccc2)=Nc2ccccc21)Nc1ccc(Br)cc1	·	·	i	-5%	i
O=C(Nc1ccc(F)c(Cl)c1)c1cc(C2CCCCN2C(=O)c2cccs2)on1 (centres undefined)	11%	·	i	-2%	?
Cc1ccc(S(=O)(=O)NC(=S)NC2CCCCC2)cc1	10%	-10%	i	16µM*	i
O=S(=O)(CCSc1nc2ccccc2s1)c1nc2ccccc2s1	-54%	-4%	i	2.5µM*	i
Cc1ccc(CNC(=O)C2(C)CCN2C(=O)Cc2ccc(-c3ccccc3)cc2)cc1 (centres undefined)	?	·	i	35µM*	i
Cc1cc(C)c2sc(N3CCN(C(=O)c4ccc(N(C)C)cc4)CC3)nc2c1	·	·	i	?	i
Clc1cccc(Cc2c(-c3cccc(Br)c3)nc3ccc(Br)cn23)c1	-8%	·	i	20µM*	i
O=C(c1cc(COc2ccc(F)cc2Cl)on1)N1CCN(C2CCCCC2)C(=O)C1	20%	-4%	i	20µM*	·
O=C1C=C(c2ccc3ncccc3c2)C[C@@H](c2ccc(Cl)cc2)C1	17%	-2%	i	16µM*	?
Cc1cc(C)cc(Cn2cc(CN3CC(N4CCN(CCO)CC4)CS3(=O)=O)nn2)c1 (centres undefined)	-5%	·	i	-2%	i
O=C(Cn1c(-c2cccs2)cc2cc(Cl)ccc21)NCc1ccccc1	·	·	i	3%	i
CCC(=O)c1ccc(N2CCN(C(=O)c3cccc(F)c3)CC2)c(F)c1	7%	-1%	i	?	i
SMILES	aSyn rescue	PTAP TSG101 blk	Abeta rescue	TDP43 rescue	FUS yeast rescue
CCOC(=O)c1cnc2ccc(OCC)cc2c1Nc1ccc(OCc2ccccc2Cl)cc1	·	·	i	-4%	i
Cn1c(-c2ccccc2)cc2ccccc21	8%	1%	i	0%	i
COc1cc(NC(=S)Nc2ccccn2)cc(OC)c1	1%	0%	i	10µM*	i
CCOC(=O)c1cc2c(C)n(-c3ccc(OCC)cc3)c(C)c2ccc1=O	-14%	-3%	i	10%	·
N/C(=N\OC(=O)c1ccc(Cl)cc1)c1ccc(Cl)cc1	-23%	-4%	i	7.9µM*	i
COCCn1c(C)cc(C2=NNC(=Nc3ccccc3)SC2)c1C	1%	-6%	i	-10%	10µM*
CCOC(=O)c1cccc2c1-c1ccccc1/C2=N/O	-13%	-7%	i	14µM*	i
